SARS PLP yeast: blocks SARS-CoV papain-like protease in a yeast assay; S. cerevisiae expressing SARS-CoV PLpro, growth rescue; Potency, µM (doses to about 32.9 µM), most hits filed as activators; 0.19% of 330,000 active; AID 485353; calls by dose curve; further: nearly all actives have a fitted effect of over 55% in size
Pf growth 48h: P. falciparum growth inhibition at 48 hours (one generation). P. falciparum luciferase growth in erythrocytes, 48 h. Potency, µM (titrated, usually from 28.7 µM), actives largely listed as inhibitors. 5.9% of 310,000 active. AID 504832
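Luciferase-expressing parasites in RBCs, 2% Hct / 0.1% parasitemia final; RPMI 1640 + 0.5% Albumax; 37 C, 5% CO2, one generation; luminescence read-out, lower signal = inhibition.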
Shiga inhibitor: inhibitors of Shiga toxin in Vero cells; 9.2% of 290,000 active; AID 2315; inhibition, % at 38.7 µM; Vero cells, Shiga toxin protein synthesis inhibition reporter; in the data active means inhibition mostly above about 28%, no sharp cut-off; inactive means mostly below about 43%
AMA1-RON2 inh: AMA1-RON2 (P. falciparum) interaction inhibition. 0.2% of 360,000 active. AlphaScreen AMA1-biotinylated RON2 peptide binding. Potency, µM (titrated, usually from 58.2 µM), actives largely listed as inhibitors; further: nearly all actives have a fitted effect of over 45% in size
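AMA1 (3D7) with his tag at 25 nM final met compounds first, then biotinylated RON2 peptide at 25 nM; detection used donor plus acceptor beads, 10 µg/mL apiece, read by AlphaScreen after 30 min at room temperature.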
Pf growth 96h: P. falciparum growth inhibition at 96 hour, primary screen for plastid delayed-death inhibitors; P. falciparum luciferase reporter growth, 96 h; Potency, µM (doses to about 28.7 µM), most hits filed as inhibitors; 6.9% of 320,000 active; AID 504834
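Plates of compound plus infected erythrocytes (2% hematocrit, 0.05% parasitemia final) incubate 96 hours, 37 C, 5% CO2. Detection reagent added; reduced luminescence from the parasites' luciferase reporter flags inhibition.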
CHX counter: counter-screen hit for Shiga toxin inhibitors, cycloheximide; cell reporter, cycloheximide protein synthesis inhibition counterscreen; max response, %; 12% of 300,000 active; in the data active means max response mostly above about 13%, no sharp cut-off; inactive means mostly below about 14%; further: read at 38.3 µM for the half of the compounds with a filed dose
Each line names hits and unclear results; the compound was inactive in the other large screens. An excerpt weighted towards active compounds, which were near 19% of everything screened. Unless noted, the call rests on the fitted dose curve; in most records, active means well fitted curve in the direction sought with a large enough effect; inconclusive means small, poorly fitted or top-dose-only effect, or another doubt; inactive means no such curve, though single readings can be large; an effect the other way counts as inactive or inconclusive.

CCOc1ccccc1/C=N/NC(=O)c1nnn(-c2nonc2N)c1CN1CCCCCC1	none (no result: SARS PLP yeast, Pf growth 48h, Shiga inhibitor, Pf growth 96h, CHX counter)
CC(C)(C)c1ccc(C(=O)O/N=C(\N)c2ccccn2)cc1	Pf growth 48h inconclusive
COc1ccc(CC(=O)Nc2cccc(C(=O)O)c2C)cc1	Pf growth 96h inconclusive, CHX counter 15
Cc1ccc(-c2cc(C(=O)N3CCCCCC3)no2)cc1	Shiga inhibitor 102, Pf growth 96h inconclusive, CHX counter 48
COc1ccc(/C=C/CN2CCCC(C(=O)c3ccc(OC)c(F)c3)C2)cc1 (centres undefined)	Pf growth 48h inconclusive
CS(=O)(=O)Nc1ccc(C(=O)NCCC2=CCCCC2)cc1	Shiga inhibitor 143.9, CHX counter 55.3 (no result: SARS PLP yeast, Pf growth 96h)
Cc1ccc(NCC(=O)N/N=C/c2cccc(Br)c2)cc1	Pf growth 96h inconclusive
COc1ccc(C(=O)Nc2ccc3c(c2)OCCO3)cc1	Pf growth 96h inconclusive, CHX counter 15.1
O=C(c1n[nH]c2ccccc12)N1CCN(S(=O)(=O)c2ccc(Cl)cc2)CC1	Pf growth 48h 2.1µM, Pf growth 96h inconclusive (no result: Shiga inhibitor, CHX counter)
CN(Cc1c(C(=O)N/N=C/c2cccc(Cl)c2)nnn1-c1nonc1N)c1ccccc1	SARS PLP yeast inconclusive
COc1cccc(NS(=O)(=O)c2ccc3[nH]cc(C(=O)NCCN4CCOCC4)c(=O)c3c2)c1	Pf growth 48h 13µM
CC(CC(=O)Nc1ccc2c(c1)c(=O)n(C)n2-c1cccs1)c1ccccc1 (centres undefined)	none (no result: SARS PLP yeast, Pf growth 48h, Shiga inhibitor, Pf growth 96h, CHX counter)
Cc1cc(C)cc(NC(=O)c2ccc(CSc3nnc(C)s3)cc2)c1	Shiga inhibitor 79.9, CHX counter 29.2
COc1ccc(NC(=O)c2ccc(NCCN3C(=O)CCC3=O)c([N+](=O)[O-])c2)cc1	Pf growth 96h inconclusive
O=C(NNC(=O)c1ccco1)c1cccc(Br)c1	Pf growth 48h inconclusive, Pf growth 96h inconclusive
CC(NC(=O)c1ccc2c(c1)OCO2)C(c1cccs1)N1CCN(c2ccccc2)CC1 (centres undefined)	AMA1-RON2 inh inconclusive, Pf growth 96h 11.7µM
CCN=c1scc(C)n1/N=C/c1cc(Br)c(O)c(Br)c1	Pf growth 48h inconclusive, Shiga inhibitor 32, Pf growth 96h inconclusive
O=[N+]([O-])c1cc(Cl)c(Cl)c(Cl)c1Cl	Pf growth 96h inconclusive (no result: Shiga inhibitor, CHX counter)
O=C(Nc1ccc2ccccc2c1)c1cccc(F)c1	Shiga inhibitor 90, CHX counter 52
COc1ccc(OC)c(CNc2ccc3c(c2)nc(C)n3C)c1	Pf growth 96h inconclusive, CHX counter 9.4
Cc1ccc(NC(=O)CCNS(=O)(=O)c2ccc3[nH]c(=O)oc3c2)cc1C	none
CC1(C)CC(=O)C=C(c2ccc(COC(=O)Cc3ccccc3)cc2)C1=O	none (no result: SARS PLP yeast, Pf growth 48h, Shiga inhibitor, Pf growth 96h, CHX counter)
CCOC(=O)c1[nH]c2c(c1-c1ccccc1)C(=O)CC(c1ccccc1)C2 (centres undefined)	Shiga inhibitor 54, Pf growth 96h inconclusive, CHX counter 41
O=C1Nc2ccccc2N=C(c2ccccc2)C1Br (centres undefined)	Shiga inhibitor 46.1
CC1CCc2sc(C(=O)N/N=C/c3ccc(O)cc3)cc2C1 (centres undefined)	Shiga inhibitor 53.9, CHX counter 44.6
COCc1cc(=O)n2[nH]c(C)cc2n1	none
Cc1ccc2[nH]c3c(=O)n(Cc4ccco4)cnc3c2c1	none
COc1ccc(-n2cnc3cc(NCc4cccs4)ccc32)cc1	Pf growth 48h inconclusive, Shiga inhibitor 100, CHX counter 51
CC1=C(C(=O)OC(C)(C)C)C(c2ccco2)C(C#N)=C(N)O1 (centres undefined)	Pf growth 96h 2.08µM
O=C(c1ccccc1)C(O)c1ccccc1 (centres undefined)	Pf growth 48h inconclusive, Pf growth 96h 9.5µM (no result: Shiga inhibitor, CHX counter)
CC(=O)c1cccc(NC(=O)c2cc(-n3cnnc3)ccc2Cl)c1	none (no result: SARS PLP yeast, Pf growth 96h)
Cc1ccc(OC(=O)N(C)C[C@@H]2OCc3cn(nn3)CCCC(=O)N([C@H](C)CO)C[C@H]2C)cc1	none (no result: SARS PLP yeast, Pf growth 48h, Shiga inhibitor, Pf growth 96h, CHX counter)
O=C(Cn1nnc2ccccc21)c1ccc([N+](=O)[O-])cc1	none
COc1cccc(CN2CCN(Cc3nc(C(C)C)cs3)CC2CCO)c1 (centres undefined)	none
CC(=O)OC(C(=O)NCc1ccc(F)cc1)c1ccccn1 (centres undefined)	Pf growth 48h inconclusive
COc1ccc2c(c1)CCCC21NC(=O)N(CC(=O)c2cc(F)ccc2F)C1=O (centres undefined)	Pf growth 48h inconclusive, AMA1-RON2 inh inconclusive, Pf growth 96h inconclusive (no result: Shiga inhibitor, CHX counter)
